Assay results as given in PubChem BioAssay.
Active and inactive are the calls of the source.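 The calls were made as follows, unless noted: active = normalized viability below 100% at a tested concentration; inactive = the rest.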

Key:
[1] = viability loss with induced miR-34 in A549 – imaging, A549 dox-inducible miR-34, nuclei and caspase counts, primary screen (AID 1347080;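 active = compounds whose cell count with miR-34 switched on is under 0.7 times the count with it off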); settings: A549 miR-34 inducible, Hoechst nuclei count, 48 h
[2] = MELAS cybrid and Rieske KO viability enhancers – cell-based, MELAS cybrids, Rieske KO mouse fibroblasts, CellTiter-Glo, primary screen (AID 1508586;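 active = mean z-score across replicates of 1.96 or higher in either the MELAS or the Rieske mutant cell line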;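 also: z relative to plate mean and SD of compound and empty wells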); settings: low glucose
[3] = drug combination growth inhibition, ovarian cancer – cell-based, oncology-focused library, rucaparib conditional, profiling panel (AID 1508598); settings: patient-derived ovarian cancer cells, CellTiter-Glo viability, 144 h, stronger effect = lower value
[4] = stronger effect = lower value, cell number ratio, induced over uninduced
[5] = measured here: relative caspase fold change +Dox/-Dox
[6] = measured here: total cells with miR-34 induction, stronger effect = lower value
[7] = measured here: total cells without miR-34 induction
[8] = MELAS cybrid survival, CellTiter-Glo 48 h, stronger effect = higher value
[9] = Rieske KO mouse fibroblast survival, CellTiter-Glo 72 h
[10] = at 0.000305 µM, OCI-C5x cells, with rucaparib 10 µM, 100% = cells with rucaparib alone
[11] = at 0.000305 µM, OCI-C5x cells, without rucaparib
[12] = at 0.000305 µM, OCI-P5x cells, with rucaparib 20 µM, 100% = cells with rucaparib alone
[13] = at 0.000305 µM, OCI-P5x cells, without rucaparib
[14] = at 0.00122 µM, OCI-C5x cells, with rucaparib 10 µM, 100% = cells with rucaparib alone
[15] = at 0.00122 µM, OCI-C5x cells, without rucaparib
[16] = at 0.00122 µM, OCI-P5x cells, with rucaparib 20 µM, 100% = cells with rucaparib alone
[17] = at 0.00122 µM, OCI-P5x cells, without rucaparib
[18] = at 0.00488 µM, OCI-C5x cells, with rucaparib 10 µM, 100% = cells with rucaparib alone
[19] = at 0.00488 µM, OCI-C5x cells, without rucaparib
[20] = at 0.00488 µM, OCI-P5x cells, with rucaparib 20 µM, 100% = cells with rucaparib alone
[21] = at 0.00488 µM, OCI-P5x cells, without rucaparib
[22] = at 0.0195 µM, OCI-C5x cells, with rucaparib 10 µM, 100% = cells with rucaparib alone
[23] = at 0.0195 µM, OCI-C5x cells, without rucaparib
[24] = at 0.0195 µM, OCI-P5x cells, with rucaparib 20 µM, 100% = cells with rucaparib alone
[25] = at 0.0195 µM, OCI-P5x cells, without rucaparib
[26] = at 0.0781 µM, OCI-C5x cells, with rucaparib 10 µM, 100% = cells with rucaparib alone
[27] = at 0.0781 µM, OCI-C5x cells, without rucaparib
[28] = at 0.0781 µM, OCI-P5x cells, with rucaparib 20 µM, 100% = cells with rucaparib alone
[29] = at 0.0781 µM, OCI-P5x cells, without rucaparib
[30] = at 0.313 µM, OCI-C5x cells, with rucaparib 10 µM, 100% = cells with rucaparib alone
[31] = at 0.313 µM, OCI-C5x cells, without rucaparib
[32] = at 0.313 µM, OCI-P5x cells, with rucaparib 20 µM, 100% = cells with rucaparib alone
[33] = at 0.313 µM, OCI-P5x cells, without rucaparib
[34] = at 1.25 µM, OCI-C5x cells, with rucaparib 10 µM, 100% = cells with rucaparib alone
[35] = at 1.25 µM, OCI-C5x cells, without rucaparib
[36] = at 1.25 µM, OCI-P5x cells, with rucaparib 20 µM, 100% = cells with rucaparib alone
[37] = at 1.25 µM, OCI-P5x cells, without rucaparib
[38] = at 5 µM, OCI-C5x cells, with rucaparib 10 µM, 100% = cells with rucaparib alone
[39] = at 5 µM, OCI-C5x cells, without rucaparib
[40] = at 5 µM, OCI-P5x cells, with rucaparib 20 µM, 100% = cells with rucaparib alone
[41] = at 5 µM, OCI-P5x cells, without rucaparib

CCOC(=O)c1[nH]c2cc(Cl)ccc2c1C(C(=O)NC(C)(C)C)N(C=O)Cc1ccc(Cl)cc1 (stereo unspecified)
active: viability [3, 12] 75.1% | viability [3, 13] 82% | viability [3, 16] 66.5% | viability [3, 17] 73% | viability [3, 20] 67.1% | viability [3, 21] 64.8% | viability [3, 24] 69.4% | viability [3, 25] 63.9% | viability [3, 28] 96.7% | viability [3, 32] 99.6% | viability [3, 33] 99.6% | viability [3, 40] 62%
2780: cell count [1, 7]
0.584: fold change [1, 5]
-1.07: z-score [2, 9]
2750: cell count [1, 6]
inactive: fold change [1, 4] 0.989 | z-score [2, 8] -0.405 | viability [3, 10] 118% | viability [3, 11] 105% | viability [3, 14] 112% | viability [3, 15] 113% | viability [3, 18] 113% | viability [3, 19] 104% | viability [3, 22] 110% | viability [3, 23] 116% | viability [3, 26] 114% | viability [3, 27] 102% | viability [3, 29] 103% | viability [3, 30] 108% | viability [3, 31] 106% | viability [3, 34] 111% | viability [3, 35] 105% | viability [3, 36] 103% | viability [3, 37] 102% | viability [3, 38] 116% | viability [3, 39] 120% | viability [3, 41] 101%

NC(=O)CCCSc1nc(N)nc(-c2c(Cl)cc3c4c(cccc24)COC3)n1
2570: cell count [1, 7]
-2.67: z-score [2, 9]
active: z-score [2, 8] 2.88 | viability [3, 11] 95.8% | viability [3, 16] 98% | viability [3, 17] 96.2% | viability [3, 21] 98.7% | viability [3, 25] 94.9% | viability [3, 27] 98.7% | viability [3, 28] 16.9% | viability [3, 29] 38.5% | viability [3, 30] 74.7% | viability [3, 31] 35.4% | viability [3, 32] 14.5% | viability [3, 33] 8.07% | viability [3, 34] 16% | viability [3, 35] 7.19% | viability [3, 36] 7.31% | viability [3, 37] 5.49% | viability [3, 38] 9.52% | viability [3, 39] 6.09% | viability [3, 40] 4.5% | viability [3, 41] 3.17%
0.479: fold change [1, 5]
2430: cell count [1, 6]
inactive: fold change [1, 4] 0.945 | viability [3, 10] 109% | viability [3, 12] 104% | viability [3, 13] 102% | viability [3, 14] 107% | viability [3, 15] 101% | viability [3, 18] 114% | viability [3, 19] 103% | viability [3, 20] 106% | viability [3, 22] 125% | viability [3, 23] 111% | viability [3, 24] 103% | viability [3, 26] 147%
